The panel holds about 83,000 compounds, 20% with a hit somewhere; the sample as a whole holds those more often.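 Step 1: grow cells in 96-well plates. Step 2: add test compound at a single concentration. Step 3: incubate 48 h. Step 4: record percent growth.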 Calls of active or inactive are those of the source. Rule for the calls: active = growth percent below 10; inactive = the rest.
The molecules below were run on HCT-15 colon (assay: NCI-60 one-dose screen, 48 h (100 = growth as untreated, 0 = no growth, -100 = all killed)). Settings: 10 µM unless noted.

Row | SMILES | growth
1 | CNCc1cccc2c1OCCOCCOCCN(CCN1CCOCC1)S(=O)(=O)c1ccc(cc1)-c1cnc(N)c(n1)C(=O)N2 | 74.8% (inactive)
2 | Cc1cnc(-c2ccc(-c3ccc(NC(=O)Nc4c(F)cc(F)cc4F)cc3F)c3c2C(=O)NC3)[nH]1 | 49.4% (inactive)
3 | Cc1cc(C)c(NC(=O)c2sc3nc4c(cc3c2N)CCCCCC4)c(C)c1 | 41.1% (inactive)
4 | O=C1NN(c2ccccc2)C(c2ccc3c(c2)OCO3)N2CCC[C@@H]12 (stereo partly specified) | 102% (inactive)
5 | C=C1C(=O)O[C@H]2[C@H]1CC/C(COC(=O)CCCCCCCCC(=O)OC/C1=C/CC[C@@]3(C)O[C@H]3[C@H]3OC(=O)C(=C)[C@@H]3CC1)=C\CC[C@@]1(C)O[C@@H]21 | -31.6% (active)
6 | COc1ccc(C2N(c3cc(OC)c(OC)c(OC)c3)C(=O)C2(F)F)cc1F (stereo unspecified) | 19.4% (inactive)
7 | C=C1C(=O)O[C@H]2[C@H]1CC/C(COC(=O)CCCCCCC(=O)OC/C1=C/CC[C@@]3(C)O[C@H]3[C@H]3OC(=O)C(=C)[C@@H]3CC1)=C\CC[C@@]1(C)O[C@@H]21 | 0.887% (active)
8 | O=c1nc(-c2ccccc2)c2cc(-c3ccc(N4CCCC4)nc3)ccc2[nH]1 | 44% (inactive)
9 | O=C(Nc1nc(-c2ccccc2)cs1)c1cc(-c2ccc(Br)cc2)nc2ccccc12 | 33% (inactive)
10 | COc1ccc2nc3c(n2c1)C(=O)C(=O)c1ccccc1-3 | -60.2% (active)
11 | C=C1C(=O)O[C@H]2[C@H]1CCC(/C=N/c1ncc(Br)cc1N)=C\CC[C@@]1(C)O[C@@H]21 | -45.3% (active)

From PubChem BioAssay (NCI)
